Experimental data published in PubChem BioAssay (NCATS).
Results filed as inconclusive are left out. Calls of active or inactive are those of the source. Calls follow the shape of the dose curve; as a rule, active = well fitted curve in the direction sought with a large enough effect; inconclusive = small, poorly fitted or top-dose-only effect, or another doubt; inactive = no such curve, though single readings can be large; an effect the other way counts as inactive or inconclusive.

Assays:
[1] = MultiTox-Fluor Cytotoxicity Assay - LYMP1-001 - Dead Cells (AID 946)
Procedure, shortened: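 AC50 from Hill fit of concentration-response; data normalized to DMSO (basal) and 15 uM tetraoctylammonium bromide (100%). LYMP1-001 lymphoblastoid cells, 2500/well, 16 hr compound at 37 C; dead-cell protease fluorescence, Ex/Em 485/520.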

[2] = MultiTox-Fluor Cytotoxicity Assay - LYMP1-001 - Live Cells (AID 947)
[3] = Cell Viability - LYMP1-002 - Assay at 16 hr (AID 948)
Procedure, shortened: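 In this qHTS, lymphoblastoid LYMP1-002 cells (human) receive compounds for 16 hr at 37 C. Viability is taken from CellTiter-Glo ATP luminescence, and AC50 derives from standard Hill fits.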

[4] = MultiTox-Fluor Cytotoxicity Assay - LYMP1-002 - Live Cells (AID 955)
Procedure, shortened: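 Human lymphoblastoid LYMP1-002 cells, 2500/well in complete medium, rested 5 hr at 37 C, then exposed to compounds for 16 hr at 37 C. Live-cell protease cleavage of GF-AFC read by fluorescence (Ex/Em 405/510) after 60 min at room temperature; AC50 from Hill fits.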

[5] = MultiTox-Fluor Cytotoxicity Assay - LYMP1-002 - Dead Cells (AID 960); also: nearly all actives have a fitted effect of over 60% in size
Procedure, shortened: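 Human lymphoblastoid cells (LYMP1-002), 2500/well in complete medium, were exposed to compounds for 16 hr at 37 C. Dead-cell protease activity was read as bis-AAF-R110 fluorescence (Ex/Em 485/520), normalized to DMSO and 15 uM tetraoctylammonium bromide; AC50 from Hill fits.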

[6] = MultiTox-Fluor Cytotoxicity Assay - LYMP1-003 - Dead Cells (AID 961); also: nearly all actives have a fitted effect of over 70% in size
Procedure, shortened: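 Human lymphoblastoid LYMP1-003 cells (2500/well) were treated with compounds for 16 hr at 37 C in complete medium. Dead-cell protease release was read by bis-AAF-R110 fluorescence (Ex/Em 485/520). AC50 came from Hill fits, normalized to DMSO and 15 uM tetraoctylammonium bromide.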

[7] = MultiTox-Fluor Cytotoxicity Assay - LYMP1-003 - Live Cells (AID 962);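 also: cytotoxic hits lower the live-cell protease signal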
Procedure, shortened: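 LYMP1-003 human lymphoblastoid cells (2500/well) in complete medium were preincubated 5 hr at 37 C, then exposed to compounds for 16 hr at 37 C. Live-cell protease cleavage of GF-AFC read by fluorescence (Ex/Em 405/510); AC50 from Hill fits.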

[8] = Cell Viability - LYMP1-003 - Assay at 24 hr (AID 963)
Procedure, shortened: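 Human lymphoblastoid LYMP1-003 cells (2500/well) were rested 5 hr at 37 C, then exposed to compounds in complete medium for 24 hr at 37 C. Cellular ATP was quantified by CellTiter-Glo luminescence, and AC50 values came from Hill fits of concentration-response data.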

[9] = Cell Viability - LYMP1-003 - Assay at 40 hr (AID 964); also: series mostly up to about 92 µM; nearly all actives have a fitted effect of over 60% in size
Procedure, shortened: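 Human lymphoblastoid LYMP1-003 cells, 2500/well in complete medium, rested 5 hr at 37 C, then exposed to compounds for 40 hr at 37 C. Viability read as intracellular ATP by CellTiter-Glo luminescence; AC50 from Hill fits of concentration-response data.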

[10] = Cell Viability - LYMP2-003 (AID 965);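 also: cells exposed to compounds for 24 h before reading; nearly all actives have a fitted effect of over 50% in size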
Procedure, shortened: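 qHTS, human lymphoblastoid line, 2500 cells/well, complete medium. 24 h drug, 37 C. ATP-based luminescent readout; Hill-fit AC50.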

[11] = Cell Viability - LYMP2-004 (AID 966); also: nearly all actives have a fitted effect of over 65% in size
Procedure, shortened: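 Human lymphoblastoid cells (2500/well) in complete medium were treated with compounds for 24 hr at 37 C, then intracellular ATP was measured by CellTiter-Glo luminescence. AC50 values came from Hill-equation fits of concentration-response data.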

[12] = Cell Viability - LYMP2-009 (AID 968); also: series mostly up to about 92 µM; nearly all actives have a fitted effect of over 55% in size
[13] = Cell Viability - LYMP2-011 (AID 969); also: nearly all actives have a fitted effect of over 60% in size
Procedure, shortened: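 Human lymphoblastoid cells (2500/well) were plated in complete medium, preincubated 5 hr at 37 C, then exposed to compounds for 24 hr at 37 C. Intracellular ATP was read by CellTiter-Glo luminescence, and AC50 came from Hill-equation concentration-response fits.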

[14] = Cell Viability - LYMP2-013 (AID 970); also: series mostly up to about 92 µM; nearly all actives have a fitted effect of over 55% in size
Procedure, shortened: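 Human lymphoblastoid cells, 2500/well, were preincubated 5 hr at 37 C, then treated with compounds for 24 hr at 37 C in complete medium. Intracellular ATP was read by CellTiter-Glo luminescence; AC50 from Hill-equation fits of concentration-response data.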

[15] = Cell Viability - LYMP2-015 (AID 971); also: nearly all actives have a fitted effect of over 55% in size
Procedure, shortened: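 Human lymphoblastoid cells (2500/well) in complete medium were preincubated 5 hr at 37 C, then compound-treated 24 hr at 37 C. Intracellular ATP was read by CellTiter-Glo luminescence after 30 min at room temperature; AC50 came from Hill-equation concentration-response fits.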

[16] = Cell Viability - LYMP2-017 (AID 972); also: series mostly up to about 92 µM; nearly all actives have a fitted effect of over 55% in size
Procedure, shortened: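 Human lymphoblastoid cells (2500/well) were seeded in complete medium, held 5 hr at 37 C, then exposed to compounds for 24 hr at 37 C. Intracellular ATP was read by CellTiter-Glo luminescence after 30 min at room temperature, with AC50 values from Hill-equation fits.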

[17] = Cell Viability - LYMP2-019 (AID 973); also: nearly all actives have a fitted effect of over 55% in size
Procedure, shortened: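 Human lymphoblastoid cells were seeded at 2500 cells/well, preincubated 5 hr at 37 C, then exposed to compounds for 24 hr at 37 C in complete medium. Intracellular ATP was measured by CellTiter-Glo luminescence; AC50 from Hill fits.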

[18] = Cell Viability - LYMP2-021 (AID 974)
Procedure, shortened: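 Human lymphoblastoid cells (2500/well) were preincubated 5 hr at 37 C, then exposed to compounds for 24 hr at 37 C in complete medium. Intracellular ATP was read by CellTiter-Glo luminescence; AC50 came from Hill-equation fits of concentration-response data.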

[19] = Cell Viability - LYMP2-023 (AID 975)
Procedure, shortened: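 Human lymphoblastoid cells (2500/well) were preincubated 5 hr at 37 C, then exposed to compounds for 24 hr at 37 C in complete medium. Cellular ATP was read by CellTiter-Glo luminescence, and AC50 came from Hill-equation fits.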

[20] = Cell Viability - LYMP2-005 (AID 967); also: series mostly up to about 92 µM
Procedure, shortened: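 Luciferase-based ATP quantitation served as the viability measure in human lymphoblastoid LYMP2-005 cells exposed to test compounds for 24 h at 37 C in complete culture medium. Potency (AC50) was obtained by fitting concentration-response curves with the Hill equation.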

Measured: Potency

C=Cc1ccccn1
not listed: [20]
inactive: all other assays above

Nc1ccccc1S(=O)(=O)O
not listed: [14]
inactive: all other assays above

CC(=O)CC(C)C
not listed: [20]
inactive: all other assays above

COc1ccc(N)c(C)c1
not listed: [20]
inactive: all other assays above

ON=C1CCCCC1
not listed: [15] | [17]
inactive: all other assays above

CC(C)(O)C(=O)O
not listed: [12]
inactive: all other assays above

CN(C)CCCNCCCN
not listed: [12]
inactive: all other assays above

CCCC(Cl)CCCC(Cl)CCC(Cl)CCC(Cl)CCC(Cl)CCCC(Cl)CCC (configuration not stated)
not listed: [15]
inactive: all other assays above

CCC(C)(C)C
not listed: [14] | [18]
inactive: all other assays above

CC/C=C/C#N
not listed: [14]
inactive: all other assays above

CC(=O)OC(C)C
not listed: [14]
inactive: all other assays above

CCOC(=O)OCC
not listed: [15]
inactive: all other assays above

Cc1ccc(C#N)cc1
not listed: [14] | [15]
inactive: all other assays above

C=Cc1ccccc1C=C
not listed: [18]
inactive: all other assays above

Cc1cscn1
not listed: [12] | [15] | [18]
inactive: all other assays above

NC(=S)NNC(N)=S
not listed: [14] | [17]
inactive: all other assays above

CCc1ccccc1
not listed: [15]
inactive: all other assays above
